The panel holds about 83,000 compounds, 20% with a hit somewhere; the sample as a whole holds those more often.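 96-well plates, one dose, 48 hours. Percent growth reported; active if below 10.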 Active and inactive are the calls of the source.
System: HL-60(TB) leukemia
Experiment: NCI-60 one-dose screen, 48 h (100 = growth as untreated, 0 = no growth, -100 = all killed)
Settings: 10 µM unless noted

| Structure (SMILES) | growth |
| --- | --- |
| COc1cc(CCC[P+](c2ccccc2)(c2ccccc2)c2ccccc2)c(OC)c2c1OCO2 | 13.6% (inactive) |
| O=C(NCCCl)Nc1ncccc1OCc1ccccc1 | 90% (inactive) |
| COc1cc(OC)c(NC(=O)n2ncc3cc(Nc4ncnc5ccccc45)ccc32)cc1Cl | 82.9% (inactive) |
| COc1cc(-c2nn(-c3ccc(C)cc3)cc2C(=O)O)ccc1O | 82.2% (inactive) |
| O=C1C(=O)c2c(nc3ncccn23)-c2ccccc21 | -51% (active) |
| Nc1ccccc1NC(=O)c1ccc(CN2CCC/C(=C\c3ccccn3)C2=O)cc1 | -18% (active) |
| COc1ccc(-c2cc(-c3ccc(Cl)cc3)nc(SCCCC(=O)NO)n2)cc1OC | -32.4% (active) |
| CCOC(=O)CC(=O)OC | 97% (inactive) |
| COc1ccc(C(=O)c2cc3c(N)c(C(=O)Nc4cccc(Br)c4C)sc3nc2C)cc1 | -58.7% (active) |
| O=C(Nc1ccc(F)cc1)Nc1ccc(CCO)cc1 | 101% (inactive) |
| CCN1CCN(c2cc(C)nc(NCc3cc(Nc4ccnc5cc(Cl)ccc45)ccc3F)n2)CC1 | 95.7% (inactive) |
| CCN1CCN(c2cc(C)nc(N(CCCNc3ccnc4cc(Cl)ccc34)Cc3ccc4c(c3)OCO4)n2)CC1 | -67.3% (active) |
| Cc1ccc(/C=C(\C#N)c2cc3ccccc3n2C)cc1 | 4.45% (active) |
| CCOC(=O)N1CCc2c(sc3c2C(=O)N[C@H](c2ccc(OC)cc2)N3)C1 | 99.8% (inactive) |
| C=C1C(=O)O[C@H]2[C@H]1CC/C(COC(=O)C(C)c1ccc(CC(C)C)cc1)=C\CC[C@@]1(C)O[C@@H]21 (stereo not given in full) | -9.46% (active) |
| CCCCc1n(Cc2ccc3ccccc3c2)c2ccccc2[n+]1Cc1ccc2ccccc2c1 | -59.2% (active) |
| CC(=O)c1cc(C(=O)c2ccc3c(c2)Sc2ccccc2N3)c2c(C)cccn12 | -4.53% (active) |
| CCCCC1COc2cccc3c2N1C=C/C3=C\C(=O)N(C)c1cccc(Cl)c1 (stereo not given) | 98.7% (inactive) |
| O=c1cc(-c2ccccc2)[nH]c2ccccc12 | 45% (inactive) |
| [O-][n+]1c2ccccc2[n+]([O-])c2c3ccccc3[nH]c21 | 100% (inactive) |

| Structure (SMILES) | growth |
| --- | --- |
| Cc1ccc(C2NC(=S)N3C(c4ccc(C)cc4)NC(=S)N23)cc1 (stereo not given) | -23.9% (active) |
| Nc1nc(N)c2c(ccc3nccc32)[nH]1 | 16.5% (inactive) |
| Cc1nn(-c2ccccc2)c2nc3c(nc12)C1=NCCN1C(c1ccc(Cl)cc1)N3 (stereo not given) | 70.7% (inactive) |
| O=C(CCc1nnc2sc(OCc3ccccc3)nn12)c1nc2ccc([N+](=O)[O-])cc2[nH]1 | 97.9% (inactive) |
| CC(C)(C)c1cc(-n2c(-c3ccc(Cl)cc3)nc3cc(C(=O)Nc4ccc(Cl)cc4)ccc32)n[nH]1 | 51.3% (inactive) |
| Oc1ccccc1/C=N\Nc1ccccc1 | 16.5% (inactive) |
| Cc1c(C(=O)OCCO)cc(-c2ccc(Cl)cc2)n1-c1ccc(Cl)cc1Cl | 59.7% (inactive) |
| CC(C)CC(NC(=O)C(CCCN=C(N)N)NC(=O)OCc1ccccc1)C(=O)NC(CNC(=O)/C=C/c1ccccc1)C(C)C (stereo not given) | 102% (inactive) |
| COc1ccc(C(=O)c2cc(OC)c(OC)c(OC)c2)cc1/C=C/C(=O)c1ccc(O)cc1 | 14.2% (inactive) |
| CCC(CCNc1cc(OC)cc2cccnc12)CN1C(=O)c2ccccc2C1=O (stereo not given) | 107% (inactive) |
| O=C(C(=O)N1CCOCC1)c1ccc(OC2OC(CO)C(O)C(O)C2O)cc1 (stereo not given) | 82.7% (inactive) |
| O=C1COCCN1c1ccc(Nc2nc(Cl)nc(N3CCOCC3)n2)cc1 | 90.5% (inactive) |
| CCC(=O)NC1=C(Cl)C(=O)C(NC(=O)CC)=C(Cl)C1=O | -51.1% (active) |
| COc1ccc(/C=C2\CCCC3=C2N=C2SC=NN2C3c2ccc(OC)c(OC)c2)cc1OC (stereo not given) | 15% (inactive) |
| O=c1cc(C2NNC(=S)N2)c2ccc3ccccc3c2o1 (stereo not given) | 102% (inactive) |
| CCC(C)Nc1ccc(N)cc1 (stereo not given) | -9.29% (active) |
| CCCOC(=O)C1(O)CCCC1 | 107% (inactive) |
| NC(=O)OCCO | 106% (inactive) |
| COc1ccc(/C=C/c2nc(Nc3cccc(NC(C)=O)c3)c3ccccc3n2)cc1 | 78.5% (inactive) |
| COc1ccc(C(O)c2cc3c(N)c(C(=O)Nc4cccc(OC)c4)sc3nc2C)cc1 (stereo not given) | -55.9% (active) |

Reference: PubChem BioAssay (NCI)
